MARV entry inh: blocks Marburg virus binding to or entry into cells | Potency, µM (highest dose often 37.8 µM), for the others: at the top dose activity change, negative = inhibition, hits mostly inhibitors | AID 540276 | hit rate 1.8% among 300,000 | Marburg virus pseudotyped entry inhibition, cell reporter; calls by dose curve; tested in HEK293 cells; note: potency is the fitted concentration of half-maximal effect
HCV inh: blocks hepatitis C virus; hit rate 3.4% among 340,000; Huh7.5.1 HCVcc-Cre infection, luciferase reporter, 44 h; AID 651820; Potency, µM (series often up to 41.8 µM), without a hit: at the highest dose activity change, negative = inhibition, actives largely listed as inhibitors; note: potency is the fitted concentration of half-maximal effect
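Infectious HCV cell culture screen: compound-treated cells (1,000/well, pre-plated 4 h) are infected with HCVcc-Cre at roughly 0.5 moi and grown 44 h. Infection is quantified by luciferase signal after 15 min substrate incubation at room temperature.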
Pf growth 48h: inhibits P. falciparum growth in the first generation, 48 h. P. falciparum luciferase growth in erythrocytes, 48 h. Potency, µM (doses to about 28.7 µM), for inactives: top-dose activity change, negative = inhibition, most hits filed as inhibitors. hit rate 5.9% among 310,000; note: potency is the fitted concentration of half-maximal effect
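Here the parasites carry a stable luciferase gene and grow inside erythrocytes in Albumax-based RPMI medium with compound for one erythrocytic cycle. Activity is scored as loss of luminescent signal.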
LASV entry inh: inhibitors of Lassa virus binding or cell entry; Lassa virus pseudotype entry inhibition, cell reporter; Potency, µM (doses to about 37.9 µM), for the others: at the top dose activity change, negative = inhibition, usual class: inhibitors; hit rate 1.2% among 300,000; AID 540256; calls by dose curve; tested in HEK293 cells; note: potency is the fitted concentration of half-maximal effect; nearly all actives have a fitted effect of over 50% in size
Pf growth 96h: P. falciparum growth inhibition at 96 hours. P. falciparum luciferase reporter growth, 96 h. Potency, µM (top dose mostly 28.7 µM), for the others: at the top dose activity change, negative = inhibition, most hits filed as inhibitors. hit rate 6.9% among 320,000; note: potency is the fitted concentration of half-maximal effect
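Delayed-death screen, second-generation endpoint: infected erythrocytes, 2% hematocrit, 0.05% parasitemia final; 96 hours at 37 C, 5% CO2; luciferase detection reagent; luminescence decrease equals reduced growth.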
HCMV antiviral: blocks human cytomegalovirus replication; HFF cells, HCMV-luciferase reporter, 72 h; active compounds read low; activity change, negative = inhibition, % at 57.5 µM; hit rate 4.5% among 410,000; in the data active = activity change below about -60%; inconclusive = no clear call, values can overlap the other calls; inactive = above about -39%
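After 16 h attachment at 37C, HFF cells received test compound and HCMV-luciferase (1 PFU/cell); reporter luminescence read 72 h later, data normalized against buffer-only and known inhibitor Salinomycin.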
* = called active by the depositor; ? = inconclusive; . = not tested or not shown; ! = not confirmed by another sample; [ ] = dose if it differs, or a comment. Most compounds without a hit are left out; they make up all but 14% or so of the library. Unless noted, calls come from the whole dose curve; as a rule, active = well fitted inhibition curve with a large enough effect; inconclusive = small, poorly fitted or top-dose-only effect, or another doubt; inactive = no such curve, though single readings can be large or run the other way. % is set by controls: 0 for no effect and ±100 for the full control effect.

SMILES	MARV entry inh	HCV inh	Pf growth 48h	LASV entry inh	Pf growth 96h	HCMV antiviral
COc1ccc(C(CNC(=O)CNC(=O)c2cccc(C)c2)N2CCCCC2)cc1 (stereo not drawn)	-5%	-11%	.	-2%	.	-6
CCOC(=O)c1c(NC(=O)COc2ccc(Cl)cc2C)sc(C(C)=O)c1C	.	.	.	-10%[46.1 µM]	.	8
Cc1ccccc1Cn1nnc(-c2ccc(F)cc2)n1	10%[46.1 µM]	-7%	6%	?	37%	-75*
Cc1ccc(S(=O)(=O)N(Cc2ccccc2)c2ccccc2C(=O)Nc2ccccc2C(=O)NCc2ccco2)cc1	16µM*	8%	10µM*	-3%	?	?
COC(=O)c1ccccc1NN=Nc1ccccc1[N+](=O)[O-]	.	.	.	.	.	-101*
O=C(Nc1ccccc1)N(C1=NCCCCS1)c1cccc2ccccc12	9%	5%	34%	7%	45%	31
FC(F)(F)c1cccc(-c2cc(C3CCNCC3)[nH]n2)c1	?	?	.	?	?	-72*
CC1(C(=O)Nc2ccc(Cl)c(Cl)c2)CCN1CCc1ccccc1 (stereo not drawn)	.	.	.	.	.	-2
O=C(c1cnn2c(C(F)(F)F)cc(-c3ccccc3)nc12)N1CCC2(CC1)OCCO2	15%	1%	.	-1%	15µM*	-16
Cc1ccn2c(Nc3ccccc3C)c(-c3ccncc3)nc2c1	3%[46.1 µM]	-24%	?	18%[46.1 µM]	2%	-67*
COc1ccc(NC(=O)Nc2cccc3c2O[C@H](CN(C)C(=O)Nc2ccc4c(c2)OCO4)[C@@H](C)CN([C@H](C)CO)C3=O)cc1	.	?	.	.	.	22
Nc1nc(-n2cnnc2)nn1-c1ccccc1	11%	-8%	7%	23%	2%	-4
CC(C)(C)c1cc(C(=O)NNc2cccc(Cl)c2)n(Cc2ccccc2)n1	11µM*	-24%	?	?	?	-73*
COc1ccc(C(=O)C(=O)N2CCN(c3ccc(C)cc3)CC2)cc1OC	.	.	.	.	.	-2
CC(C)Oc1ccc(CNC(=O)Cn2c(=O)c3cccn3c3cccnc32)cc1	-1%[46.1 µM]	-18%	17%	-38%[46.1 µM]	15µM*	46
Cc1cccc(C)c1NC(=O)C1c2ccccc2OCC(=O)N1Cc1ccc2c(c1)OCO2 (stereo not drawn)	.	.	.	.	.	5
CCC1(C)NC(=O)N(/N=C/c2cc(OC)c(O)c(OC)c2)C1=O (stereo not drawn)	8%	24%	14%	-15%	-17%	26
COc1ccccc1C(=O)Nc1ccc2nc(N3CCC(C)CC3)cc(C)c2c1	-21%[46.1 µM]	.	.	?	.	?
CNCCC[C@]12CC[C@H](C3=C1CCCC3)C1CCCCC12 (stereo partly drawn)	4.6µM*	.	.	.	.	.
O=C(Nc1ccccc1)N1CCN(c2ccc(F)cc2)CC1	3%[46.1 µM]	20%	13µM*	4%	?	-40
Cc1c(C)n(Cc2ccccc2)c2ncnc(NCCO)c12	4%[46.1 µM]	8%	?	0%[46.1 µM]	-7%	50
Cc1ccccc1CN1C(=O)CN=C(c2ccccc2)c2cc(Cl)ccc21	.	.	.	?	.	-71*
CCN(CC(=O)Nc1cc(Cl)ccc1C)C(=O)C1CCN(c2ncnc3sc(C)c(C)c23)CC1	.	.	.	.	.	0
CCOc1cccc(/C=C/c2ccc3cccc(O)c3n2)c1O	?	14µM*	-3%[0.00184 µM]	?	8.3µM*	-100*
CCN(CC)c1ccc(CNS(=O)(=O)c2cc3c(cc2C)NC(=O)CO3)cc1	.	.	.	-2%[46.1 µM]	.	0
COC(=O)c1c(C(=O)OC)c(-c2ccc(C)cc2)n2c1CS(=O)(=O)C2	-5%	-14%	.	8%	1.7µM*	9
O=C(O)C(Cc1ccc(O)cc1)N1C(=O)c2ccccc2C1=O (stereo not drawn)	.	3%	.	.	10%	-23
O=C1C2CCCN2C(c2cccs2)N1c1ccc(Cl)cc1 (stereo not drawn)	?	1%	3%	7.3µM*	-1%	-74*
CCc1nc2ccc(C(=O)Nc3ccc(OC)c(OC)c3)cn2c1N(C)C(=O)Cc1ccccc1	.	.	.	.	.	8

Source: PubChem
